{
  "source": "the supplement of paper PMC12067926",
  "data": [
    {"test_system": "Carnobacterium 1 (Carnobacterium gallinarum)", "test": "relative growth (AUC of 72 h growth curve relative to DMSO control, dAUC) (ratio); higher = more growth (less inhibition), active = hit call of the paper", "conditions": "20 µM;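 active = growth AUC significantly below the DMSO wells by Dunnett test; inactive = the rest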", "description": "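Environmental bacterial isolates (Iceland stream sediment and Silwood Park soil) and whole stream-sediment communities were grown in LB from a 1:100 dilution with each pesticide at 20 µM (1% DMSO). A600 was read hourly for 72 h and the area under a spline-fitted growth curve (AUC) was computed. dAUC is the mean AUC of 3 biological replicates divided by the mean AUC of the DMSO controls. Significance was tested by Dunnett's test against the DMSO control.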", "values": [
      {"smiles": "COP(=S)(OC)Oc1ccc(SC)c(C)c1", "relative growth": "1.08 (inactive)"},
      {"smiles": "CCCN(CCOc1c(Cl)cc(Cl)cc1Cl)C(=O)n1ccnc1", "relative growth": "1.08 (inactive)"},
      {"smiles": "Cc1nnc(-c2ccccc2)c(=O)n1N", "relative growth": "0.953 (inactive)"},
      {"smiles": "CC1(C)C(C(=O)OC(C#N)c2cccc(Oc3ccccc3)c2)C1(C)C", "note": "(stereo not given)", "relative growth": "1.18 (inactive)"},
      {"smiles": "CCNc1nc(Cl)nc(NC(C)C)n1", "relative growth": "1.18 (inactive)"},
      {"smiles": "O=C1c2ccccc2C(=O)N1SC(Cl)(Cl)Cl", "relative growth": "1.03 (inactive)"},
      {"smiles": "Cc1cccc2sc3nncn3c12", "relative growth": "0.911 (inactive)"},
      {"smiles": "CC1(C(=O)Nc2ccc(O)c(Cl)c2Cl)CCCCC1", "relative growth": "0.935 (inactive)"},
      {"smiles": "Oc1ccccc1-c1ccccc1", "relative growth": "0.744 (inactive)"},
      {"smiles": "Cc1nc(N(C)C)nc(OC(=O)N(C)C)c1C", "relative growth": "0.883 (inactive)"},
      {"smiles": "CO/C=C(/C(=O)OC)c1ccccc1Oc1cc(Oc2ccccc2C#N)ncn1", "relative growth": "1.27 (inactive)"},
      {"smiles": "Cc1c(COC(=O)[C@@H]2[C@H](/C=C(\\Cl)C(F)(F)F)C2(C)C)cccc1-c1ccccc1", "note": "(racemic)", "relative growth": "1.17 (inactive)"},
      {"smiles": "CC1(C)C(C=C(Cl)Cl)C1C(=O)OC(C#N)c1cccc(Oc2ccccc2)c1", "note": "(stereo not given)", "relative growth": "1.32 (inactive)"},
      {"smiles": "Cc1cc(C(C#N)c2ccc(Cl)cc2)c(Cl)cc1NC(=O)c1cc(I)cc(I)c1O", "note": "(stereo not given)", "relative growth": "0.0215 (active)"},
      {"smiles": "COc1cc(OC)nc(NC(=O)NS(=O)(=O)c2ncccc2C(=O)N(C)C)n1", "relative growth": "1.09 (inactive)"},
      {"smiles": "CCCN(CCC)C(=O)SCc1ccccc1", "relative growth": "1.04 (inactive)"},
      {"smiles": "C[N+](C)(C)CCCl", "relative growth": "1.05 (inactive)"},
      {"smiles": "CCNC(=O)NC(=O)/C(C#N)=N/OC", "relative growth": "0.965 (inactive)"},
      {"smiles": "C#CCN1C(=O)COc2cc(F)c(N3C(=O)C4=C(CCCC4)C3=O)cc21", "relative growth": "0.92 (inactive)"},
      {"smiles": "CCOP(=S)(OCC)Oc1cc(C)nc(C(C)C)n1", "relative growth": "0.908 (inactive)"},
      {"smiles": "Oc1ccc(Cl)cc1Cc1cc(Cl)ccc1O", "relative growth": "0.00911 (active)"},
      {"smiles": "COc1ccc(-c2ccccc2)cc1NNC(=O)OC(C)C", "relative growth": "0.828 (inactive)"},
      {"smiles": "CN1COCN(Cc2cnc(Cl)s2)/C1=N\\[N+](=O)[O-]", "relative growth": "1.12 (inactive)"},
      {"smiles": "CC1COC(Cn2cncn2)(c2ccc(Oc3ccc(Cl)cc3)cc2Cl)O1", "note": "(stereo not given)", "relative growth": "1.19 (inactive)"},
      {"smiles": "CC1(C)C(C=C(Cl)Cl)C1C(=O)OC(C#N)c1ccc(F)c(Oc2ccccc2)c1", "note": "(stereo not given)", "relative growth": "0.865 (inactive)"},
      {"smiles": "COC(=O)N(C(=O)N1CO[C@@]2(C(=O)OC)Cc3cc(Cl)ccc3C2=N1)c1ccc(OC(F)(F)F)cc1", "relative growth": "1.15 (inactive)"},
      {"smiles": "COC(=O)N(OC)c1ccccc1COc1ccn(-c2ccc(Cl)cc2)n1", "relative growth": "1.36 (inactive)"},
      {"smiles": "CCCCc1c(C)nc(NCC)nc1OS(=O)(=O)N(C)C", "relative growth": "0.861 (inactive)"},
      {"smiles": "O=[N+]([O-])/N=C1\\NCCN1Cc1ccc(Cl)nc1", "relative growth": "1.26 (inactive)"},
      {"smiles": "CCc1cccc(C)c1N(C(=O)CCl)[C@@H](C)COC", "relative growth": "1.04 (inactive)"},
      {"smiles": "N#CCNC(=O)c1cnccc1C(F)(F)F", "relative growth": "1.06 (inactive)"},
      {"smiles": "Cc1cc(C(F)(C(F)(F)F)C(F)(F)F)ccc1NC(=O)c1cccc(I)c1C(=O)NC(C)(C)CS(C)(=O)=O", "relative growth": "0.956 (inactive)"},
      {"smiles": "COP(=S)(OC)Oc1nc(Cl)c(Cl)cc1Cl", "relative growth": "0.447 (inactive)"},
      {"smiles": "N#Cc1c[nH]cc1-c1cccc2c1OC(F)(F)O2", "relative growth": "1.07 (inactive)"},
      {"smiles": "N#Cc1sc2c(=O)c3ccccc3c(=O)c=2sc1C#N", "relative growth": "0.62 (inactive)"},
      {"smiles": "O=C(O)c1nc(Cl)ccc1Cl", "relative growth": "0.925 (inactive)"},
      {"smiles": "O=C(NC(=O)c1c(F)cccc1F)Nc1ccc(OC(F)(F)C(F)OC(F)(F)F)c(Cl)c1", "note": "(stereo not given)", "relative growth": "0.745 (inactive)"},
      {"smiles": "O=C(NC(=O)c1c(F)cccc1F)Nc1ccc(Cl)cc1", "relative growth": "0.911 (inactive)"},
      {"smiles": "CC(C)CC(C)c1sccc1NC(=O)c1cn(C)nc1C(F)(F)F", "note": "(stereo not given)", "relative growth": "0.721 (inactive)"},
      {"smiles": "C[C@@H]1[C@@H](c2ccc(Cl)cc2)SC(=O)N1C(=O)NC1CCCCC1", "relative growth": "0.881 (inactive)"}
    ]}
  ]
}
